PubChem BioAssay AID1851 (National Center for Advancing Translational Sciences (NCATS), 2009)
About 4,000 (25%) of roughly 16,000 compounds were called active. Another 26% or so got no clear call; they are omitted. Not all results are given here. Unmarked numbers belong to inactive results. The call rests on the fitted dose curve; in most records, active means well fitted curve in the direction sought with a large enough effect; inconclusive means small, poorly fitted or top-dose-only effect, or effect the other way; inactive means no such curve, though single readings can be large or run the other way.

target: Cytochrome P450 2C9 (Homo sapiens) (UniProt P11712); assay: Cytochrome panel assay with activity outcomes; settings: recombinant CYP, pro-luciferin dealkylation, luminescence, p450-cyp2c9; series mostly up to 57.1 µM; activity, negative = inhibition: at the top concentration
On the % scale 0 is the no-effect control and ±100 the full control effect.

Chain of Cytochrome P450 2C9 (Homo sapiens) (P11712 whole entry, looked up): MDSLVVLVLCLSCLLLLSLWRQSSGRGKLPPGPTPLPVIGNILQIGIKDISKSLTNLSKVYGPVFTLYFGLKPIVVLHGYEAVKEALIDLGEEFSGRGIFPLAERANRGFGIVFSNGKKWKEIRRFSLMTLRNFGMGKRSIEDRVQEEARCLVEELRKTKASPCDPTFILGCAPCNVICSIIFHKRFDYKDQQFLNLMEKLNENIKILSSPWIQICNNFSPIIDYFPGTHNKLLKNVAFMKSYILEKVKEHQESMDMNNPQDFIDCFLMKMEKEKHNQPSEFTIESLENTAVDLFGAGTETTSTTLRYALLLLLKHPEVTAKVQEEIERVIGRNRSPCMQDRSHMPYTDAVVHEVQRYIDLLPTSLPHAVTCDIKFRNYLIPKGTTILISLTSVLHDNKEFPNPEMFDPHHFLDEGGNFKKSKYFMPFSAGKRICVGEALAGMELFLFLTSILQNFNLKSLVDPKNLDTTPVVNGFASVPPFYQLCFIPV

Point of comparison: `C/C=C1\C[N@@+]2(C)CC[C@@]34C(=C(C=O)[C@H]1C[C@H]32)Nc1ccccc14`, “activity, negative = inhibition” value -12% [at 25.6 µM]. Against it:
- CC1=C2[C@@H]3OC(=O)[C@@H](C)[C@@H]3CC[C@]2(C)C=CC1=O — lower, -19.6% [at 25.6 µM]
- COc1ccc2c(c1OC)CN1CCc3cc4c(cc3[C@H]1C2)OCO4 — higher, 0.606% [at 25.6 µM]
- O=C(CCCN1CCC(n2c(=O)[nH]c3ccccc32)CC1)c1ccc(F)cc1 — higher, 4.59% [at 25.6 µM]
- CO[C@H]1C=C2CCN(C)[C@@H]2[C@@H]2c3cc4c(cc3C(=O)O[C@H]21)OCO4 — higher, -11.2% [at 25.6 µM]
- CCC[C@@](C)(COC(N)=O)COC(=O)NC(C)C — higher, -11.5% [at 25.6 µM]
- CN1[C@H]2CC(=O)C[C@@H]1[C@@H](O)C2 — higher, -10.5% [at 25.6 µM]
- O=[N+]([O-])c1cc([As](=O)(O)O)ccc1O — higher, -8.02% [at 25.6 µM]
- CCCCCC[C@H]1C(=O)O[C@H](C)[C@H](NC(=O)c2cccc(NC=O)c2O)C(=O)O[C@@H](C)[C@H]1OC(=O)CC(C)C — lower, -45.8% [at 25.6 µM]
- CCCCN(CCCC)CCC(O)c1cc2c(Cl)cc(Cl)cc2c2cc(C(F)(F)F)ccc12 (configuration not stated) — higher, 4.34% [at 25.6 µM]
- CN(C)Cc1c[nH]c2ccccc12 — higher, 8.53% [at 25.6 µM]
- C=C(C)[C@H]1CC[C@]2(C(=O)O)CC[C@]3(C)[C@@H](CC[C@H]4[C@@]5(C)CC[C@@H](O)C(C)(C)[C@@H]5CC[C@@]43C)[C@H]12 — higher, -9.3% [at 25.6 µM]
- C[C@@]12CC(=O)[C@H]3[C@@H](CCC4=CC(=O)CC[C@]43C)[C@H]1CCC2=O — higher, 13% [at 25.6 µM]

Point of comparison: `CC(=O)N1CCC2(CC1)CC(=O)c1cc(OCC(=O)N3CCN(C)CC3)ccc1O2`, “activity, negative = inhibition” value -11.2%. Against it:
- O=C(Nc1cccc(F)c1)N1CC2(CCNCC2)C1 — higher, 5.38%
- Cc1nc(N)sc1CCN — higher, -3.11%
- CP(=O)(O)C1=CCNCC1 — higher, 18.5%
- N[C@@H](Cn1oc(=O)[nH]c1=O)C(=O)O — higher, -4.2%
- C[C@@]12CC[C@H]3[C@@H](CC=C4C[C@H](OS(=O)(=O)O)CC[C@]43C)[C@H]1CCC2=O — higher, -9.77%
- CC(C)C[C@H](NP(=O)(O)O[C@@H]1O[C@@H](C)[C@@H](O)[C@@H](O)[C@H]1O)C(=O)N[C@@H](Cc1c[nH]c2ccccc12)C(=O)O — higher, 6.69%
- CC[n+]1c(/C=C/N(C)c2ccccc2)sc2ccc(Cl)cc21 — higher, -6.79%
- CNCCCc1ccccc1 — lower, -34.8%
- NNC(N)=O — higher, 21.6%
- CCN1CCN(Cc2cc(OC)c(OC)cc2[N+](=O)[O-])CC1 — higher, 22.2%
- c1cnc(N2CC[C@@]3(CCCNC3)C2)nc1 — lower, -12.7%
- CCCC(CCC)C(=O)O — higher, -9.81%
- CCNC(=O)[C@@H]1O[C@@H](n2cnc3c(N)ncnc32)[C@@H](O)[C@H]1O — lower, -17%
- COC(=O)Nc1nc2ccc(C(=O)c3cccs3)cc2[nH]1 — higher, 29.3%
- O=C1NCN(c2ccccc2)C12CCN(CCCOc1ccc(F)cc1)CC2 — higher, -0.771%
- CCCN(CCC)C(=O)Cc1c(-c2ccc(Cl)cc2)nc2c(Cl)cc(Cl)cn12 — higher, 8.63%
- CCOC(=O)N1CCC(NC(=O)CCc2nc(C3=CCN(C)CC3)no2)CC1 — lower, -27.6%
- O=C(Nc1ccc(F)cc1F)c1cccnc1Oc1cccc(C(F)(F)F)c1 — higher, 4.09%
- CN(C)CCN(C)CCc1ccc(Cl)c(Cl)c1 — lower, -24.5%
- O=C(Nc1ccccc1)N1CC2(CCN(C(=O)Oc3ccccc3)CC2)C1 — lower, -15.7%
- NC(N)=NN=Cc1c(Cl)cccc1Cl — higher, 2.99%
- c1ccc(N2CCC3(CCNCC3)CC2)cc1 — higher, -10.6%
- COc1ccc(NC(=O)NC2CC3CCCC(C2)N3Cc2ccccc2)cc1 (configuration not stated) — lower, -30.1%
- CCc1ccccc1NC(=O)NC1CC2CCC(C1)N2Cc1cccs1 (configuration not stated) — higher, 12.3%
- O=C1/C(=C\c2ccccc2)C[C@@]2(O)[C@H]3Cc4ccc(O)c5c4[C@@]2(CCN3CC2CC2)[C@@H]1O5 — lower, -16.5%
- Cc1nc2sccc2c(=O)n1-c1ccccc1Cl — lower, -26.4%
- O=C(O)c1nn(Cc2ccc(Cl)cc2Cl)c2ccccc12 — lower, -12.3%
- N[C@H](CCl)C(=O)O — the same, -11.2%
- O=C(Oc1ccccc1)N1CCC2(CCN(Cc3nccs3)CC2)CC1 — higher, 19.4%
- CC(C)COc1ccc(C2(C#N)CC[N+](C)(C)CC2)cc1 — higher, 11.5%
- CCCCC/C=C\C/C=C\C/C=C\C/C=C\CCCC(=O)NCC(=O)O — lower, -23.5%
- CCCCCCCC/C=C\CCCCCCCC(N)=O — lower, -12.7%
- C[N+]1(C)CCc2cc3c(cc2[C@@H]1[C@@H]1OC(=O)c2c1ccc1c2OCO1)OCO3 — higher, 17.7%
- O=C(Nc1ccccc1)N1CC[C@@]2(CCCN(C(=O)Oc3ccccc3)C2)C1 — lower, -20.1%
- CCN1CCC2(CC1)NC(CO)(CO)CO2 — higher, 0.863%
- O=C(O)[C@H]1[C@H](C(=O)O)[C@H]2CC[C@@H]1O2 — higher, 5.98%
- CCCn1c(C)c(C(=O)c2cccc3ccccc23)c2ccccc21 — lower, -12.1%
- C[C@@]12CC[C@@H]3c4ccc(O)cc4C[C@H](CCCCCCCCCS(=O)CCCC(F)(F)C(F)(F)F)[C@H]3[C@@H]1CC[C@@H]2O (some centres not stated) — higher, -9.41%

Point of comparison: `C1C[C@@H]2CN(CCCN3CCOCC3)[C@@H](C1)O2`, activity, negative = inhibition -4.7% [at 11.4 µM]. Against it:
- Cc1ccc(C2(c3ccc(C)c(O)c3C)CCN(C)CC2)c(C)c1O — higher, 7.08% [at 11.4 µM]
- COC(=O)[C@H]1[C@@H](c2ccccc2)[C@@]2(c3ccccc3)Oc3ccccc3[C@@]1(O)[C@@H]2O — lower, -12.5% [at 11.4 µM]
- CCN=C=NCCCN(C)C — lower, -7.95% [at 11.4 µM]
- O=S(=O)(O)/C(=C\c1ccccc1)c1ccccc1 (tested in a mixture with another compound) — lower, -14.8% [at 11.4 µM]
- c1ccc(CCN2CCOCC2)nc1 — higher, -0.553% [at 11.4 µM]
- c1ccc(CCN2CCCCCC2)nc1 — higher, -1.38% [at 11.4 µM]
- CCc1ccc(CCN2CCCCC2)nc1 — lower, -14.9% [at 11.4 µM]
- CC[C@H]1CN2CCc3cc(OC)c(OC)cc3[C@H]2C[C@@H]1C[C@H]1NCCc2c1[nH]c1ccc(O)cc21 — higher, 5.99% [at 11.4 µM]
- C[As+](C)(c1ccc(Br)c([N+](=O)[O-])c1)c1ccc(Br)c([N+](=O)[O-])c1.O=[N+]([O-])O — higher, 1.81% [at 11.4 µM]
- [N-]=[N+]=NCC(=O)c1c[nH]c(=O)[nH]c1=O — lower, -6.58% [at 11.4 µM]
- CC1=C(CC[C@H](C)CO)O[C@@H]2C[C@@H]3[C@H]4CC[C@H]5C[C@@H](O)CC[C@]5(C)[C@@H]4CC(=O)[C@@]3(C)[C@@H]12 — lower, -6.29% [at 11.4 µM]
- COc1cc(CCN)c(OC)c(OC)c1 — higher, -1.31% [at 11.4 µM]
- O=C(CCN1CC2CCC(CC2)C1)c1cccs1 — lower, -7.86% [at 11.4 µM]
- C[C@@H]1OC=C2[C@@H](O)[C@H]3O[C@H]3C(=O)[C@@]23[C@H]1[C@H]1C2=C([C@@H](O)[C@H]4O[C@@H]4C2=O)[C@@H]3O[C@@H]1C — higher, 19.8% [at 11.4 µM]
- Nc1nnnn1CCO — higher, -3.83% [at 11.4 µM]
- CS(=O)(=O)O[C@H]1CN2CCC1CC2 — higher, 8.53% [at 11.4 µM]
- O=C(O)/C=C(\CC(=O)O)C(=O)O — lower, -16.9% [at 11.4 µM]
- O=C(O)C(=O)Cc1ccc2c(c1)OCO2 — higher, 25.4% [at 11.4 µM]
- N[C@H](Cc1c[nH]c2ccccc12)P(=O)(O)O — higher, 5.69% [at 11.4 µM]

`COc1cc([C@H]2c3cc4c(cc3[C@@H](O)[C@@H]3COC(=O)[C@H]23)OCO4)cc(OC)c1OC` was tested, and the AC50 was 1.26 µM (active).
With `S=C(S)N1CCCC1` the AC50 was 20 µM (active).
For `O=C(COc1ccc2ccccc2c1)N1CCN(CC2CC3C=CC2C3)CC1` (configuration not stated), the AC50 was 17.8 µM (active).
For `COc1cc(OC)c(/C=C2/C(=O)Nc3ccccc32)c(OC)c1`, the AC50 was 25.1 µM (active).
With `CC(C)C[C@H](NC(=O)N1CCCCCC1)C(=O)N[C@H](Cc1cn(C)c2ccccc12)C(=O)N[C@H](Cc1ccccn1)C(=O)O` the AC50 was 6.31 µM (active).
With `O=c1oc(Cl)c(Cl)c2ccccc12` the AC50 was 15.8 µM (active).
For `CC(=O)Nc1ccccc1C(=O)OCc1ccc(C(=O)c2ccccc2)cc1`, the AC50 was 3.55 µM (active).
With `CN1C(=O)C(=Cc2ccc(N3CCCCCC3)o2)C(=O)N(C)C1=S` the AC50 was 7.94 µM (active).
In the case of `O=[N+]([O-])c1cc(O)c(O)c([N+](=O)[O-])c1`, the AC50 is reported as 0.794 µM (active).
In the case of `CC(C)c1c(CN(C)[C@@H](C)Cc2ccccc2)n(C)n(-c2ccccc2)c1=O`, the AC50 is reported as 7.94 µM (active).
In the case of `O=C(NC1CCCCC1)NC1CC2CCC(C1)N2Cc1nnnn1Cc1ccc2c(c1)OCO2` (configuration not stated), the AC50 is reported as 14.1 µM (active).
`O=c1c2ccccc2nc(N2CCCC2)n1-c1ccc(Cl)cc1` was tested, and the AC50 was 14.1 µM (active).
In the case of `Cc1ccc(NC(=[OH+])c2cc3ccccc3cc2O)c(C)c1.Cc1ccc(NC(=[OH+])c2cc3ccccc3cc2O)c(C)c1.[Ni]`, the AC50 is reported as 3.16 µM (active).
With `CCCCC/C=C\C/C=C\C/C=C\C/C=C\CCCC(=O)Nc1ccc(O)cc1` the AC50 was 5.01 µM (active).
In the case of `COCOc1ccc(Br)cc1C(=O)/C=C\c1ccc2c(c1)OCO2`, the AC50 is reported as 2 µM (active).
`O=C(c1ccccc1F)c1cn(CC(=O)N2CCOCC2)c2ccccc12` was tested, and the AC50 was 11.2 µM (active).
In the case of `CCOC(=O)Cn1cc(C(=O)c2ccccc2F)c2ccccc21`, the AC50 is reported as 7.08 µM (active).

For `C=C[C@H]1CN2CC[C@@H]1C[C@H]2[C@@H](O)c1ccnc2ccccc12`, the activity, negative = inhibition was “inactive”.
In the case of `c1ccc(C2CC2)c(OCC2=NCCN2)c1`, the activity, negative = inhibition is reported as “inactive”.
In the case of `COc1ccc(OC)c([C@H](O)[C@H](C)N)c1`, the activity, negative = inhibition is reported as “inactive”.
In the case of `CCCN1CCC[C@H](c2cccc(O)c2)C1`, the activity, negative = inhibition is reported as “inactive”.
For `COc1cc(C[C@H](C)N)c(OC)cc1I`, the activity, negative = inhibition was “inactive”.
`O=C(CCCN1CCC2(CC1)C(=O)NCN2c1ccccc1)c1ccc(F)cc1` was tested, and the activity, negative = inhibition was “inactive”.
`C=CCN1CCC2(C)c3cc(O)ccc3C[C@H]1[C@H]2C` was tested, and the activity, negative = inhibition was “inactive”.
`CN1[C@@H]2CC[C@H]1CC(O[C@@H](c1ccccc1)c1ccc(Cl)cc1)C2` (some centres not stated) was tested, and the activity, negative = inhibition was “inactive”.
